What all share (assay): NCI-60 one-dose screen, 48 h (100 = growth as untreated, 0 = no growth, -100 = all killed)
Common to all, as to conditions: 10 µM unless noted

Assay [1] has as its system NCI-H23 lung.
Assay [2] has as its system NCI-H226 lung.
Assay [3] concerns NCI-H322M lung.
The test system of assay [4] is HOP-62 NSCLC.
In assay [5] the test system is NCI-H460 lung.
Assay [6] deals with HOP-92 NSCLC.
Assay [7] concerns NCI-H522 lung.
Assay [8] relates to A549/ATCC NSCLC.
The test system of assay [9] is 786-0 renal.
Assay [10] has as its system DU-145 prostate.
Assay [11] relates to K-562 leukemia.
In assay [12] the test system is MALME-3M melanoma.
In assay [13] the test system is MDA-MB-231 breast.
The test system of assay [14] is RXF 393 renal.
In assay [15] the test system is SF-268 CNS.
Assay [16] has as its system SF-295 CNS.
Assay [17] deals with SF-539 CNS.
Assay [18] concerns UACC-257 melanoma.
For assay [19], the system named is M14 melanoma.

This is part of a sample that, as a whole, favours compounds with a hit. Of some 83,000 tested, about 20% had one in any assay.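 96-well plates, one dose, 48 hours. Percent growth reported; active if below 10.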 Unmarked numbers belong to inactive results. Activity calls are given as the source filed them.

As to `O=C(NC(=S)Nc1ccc(-c2nc3ccccc3[nH]2)cc1)c1ccc2ccccc2c1`, the growth is 58.1% in [1]; 51.1% in assay [2]; 21.5% in [3]; 8.8% (active) in assay [4]; 5.41% (active) in assay [5]; -1.16% (active) in assay [6]. The growth is 63.2% in assay [7]; 26.3% in assay [8]; -67.5% (active) in [9]; 18.8% in [10]; 59.9% in assay [11]; -12% (active) in [12]. The growth in assay [13] is -18.6% (active); in [14], -66.3% (active); in [15] it was 51%; in [16] it was 19.7%; in [17], -30.8% (active); in assay [18], 49.2%. In [19], the growth was 38%.
Take `Cc1cnc(Nc2ccc(N3CCN(C)CC3)cc2)nc1Nc1ccc(Cl)c(NS(=O)(=O)C(C)(C)C)c1`: the growth is 18.9% in assay [1]; 7.11% (active) in assay [2]; 37.2% in [3]; 14.1% in assay [4]; 20.5% in assay [5]; -27.8% (active) in assay [6]. The growth in assay [7] is -28.8% (active); in [8] it was -26.1% (active); in assay [9] it was -30.4% (active); in assay [10], 13.4%; in assay [11], 7.56% (active); in assay [12], 19.3%. The growth in assay [13] is 4.33% (active); in [14], -78.2% (active); in assay [15], 15.7%; in assay [16] it was 26.1%; in assay [17] it was -36.4% (active); in assay [18] it was 5.3% (active). Moreover, in assay [19], the growth is 8.84% (active).
For `CCCCN1CCN(c2ccc3nc(-c4ccc5nc(-c6cc(OC)c(OC)c(OC)c6)[nH]c5c4)[nH]c3c2)CC1`, the growth is 82.9% in assay [1]; 77.6% in assay [2]; 86.4% in assay [3]; 61.4% in assay [4]; 83% in assay [5]; 49.9% in [6]. Also, the growth in assay [7] is 52.8%; in assay [8] it was 105%; in assay [9], 50.6%; in assay [10] it was 91.6%; in assay [11], 30.8%; in assay [12] it was 21.1%. Also, the growth is 78.9% in [13]; -43.4% (active) in assay [14]; 71.8% in assay [15]; 58.6% in assay [16]; 61.1% in assay [17]; 87.9% in [18]. Also, the growth in assay [19] is 59%.
On to `C=C(C)[C@@H]1CC[C@]2(CN)CC[C@]3(C)[C@H](CC[C@@H]4[C@@]5(C)CCC(N)[C@@](C)(CO)[C@@H]5CC[C@]43C)[C@@H]12` (some centres not stated), for which the growth is 53% in [1]; 89.6% in [2]; 34.4% in [3]; -89.2% (active) in assay [4]; -75.7% (active) in assay [5]; 51.7% in assay [6]. The growth in [7] is -77.5% (active); in assay [8], -82.3% (active); in assay [9] it was -92.9% (active); in [10], -38.1% (active); in assay [11], -69.8% (active); in assay [12], -85.9% (active). Moreover, the growth in [13] is -80.9% (active); in assay [14], 58.4%; in assay [15], -79.5% (active); in assay [16], 87.8%; in [17] it was -72.6% (active); in assay [18], -88.7% (active). Further, the growth in assay [19] is -81.8% (active).
For the compound `C=C(C)[C@@H]1CC[C@]2(C(=O)NCC(=O)O)CC[C@]3(C)[C@H](CC[C@@H]4[C@@]5(C)Cc6c([nH]c7ccccc67)C(C)(C)[C@@H]5CC[C@]43C)[C@@H]12`, the growth in assay [1] is 73.5%; in [2], 87.8%; in [3] it was 85.5%; in [4] it was 58.5%; in assay [5], 88.5%; in assay [6], 81%. For the same compound, the growth in [7] is 41.9%; in [8], 67.1%; in assay [9], 84.4%; in assay [10], 93.5%; in assay [11], 72.4%; in assay [12], 107%. Moreover, the growth was 92% in assay [13]; 91.2% in assay [14]; 76.1% in assay [15]; 56.2% in [16]; 56.3% in assay [17]; 87.1% in assay [18]. The growth in assay [19] was 86.9%.
For the compound `O=C(NCCOCCOCCNc1cccc2c1C(=O)N(C1CCCNC1=O)C2=O)c1cc2c(o1)C(=O)c1ccccc1C2=O` (configuration not stated), the growth in assay [1] is -42.8% (active); in assay [2] it was -79.8% (active); in assay [3], -62.1% (active); in assay [4] it was -65.2% (active); in assay [5], -70.7% (active); in assay [6], 22.2%. Further, the growth was -52.7% (active) in [7]; -45.5% (active) in [8]; 3.9% (active) in assay [9]; -90.8% (active) in assay [10]; 9.04% (active) in [11]; -94.9% (active) in assay [12]. The growth was -2.54% (active) in [13]; -35.4% (active) in assay [14]; -9.46% (active) in assay [15]; -91.9% (active) in assay [16]; -86.2% (active) in assay [17]; -84.1% (active) in assay [18]. In assay [19], the growth was -52.7% (active).
`Clc1ccc2[nH]c3c(NCCCN4CCOCC4)ncnc3c2c1`: the growth in assay [1] was 76.8%; in assay [2], 86.1%; in assay [3] it was 68.9%; in assay [4], 83.5%; in [5], 69.3%; in [6] it was 67.8%. The growth in [7] was 90.3%; in assay [8], 80.1%; in assay [9], 80.3%; in [10], 87.3%; in [11] it was 31.6%; in [12], 93.9%. Besides, the growth in assay [13] is 56.7%; in assay [14], 70.5%; in [15], 99.6%; in assay [16] it was 64.7%; in [17] it was 95.4%; in assay [18] it was 98.2%. The growth in [19] is 73.8%.
As for `CN1C(=O)CCC(N2C(=O)c3cccc(NCCOCCOCCNC(=O)c4cc5c(o4)C(=O)c4ccccc4C5=O)c3C2=O)C1=O` (configuration not stated), the growth in assay [1] was -52.7% (active); in assay [2], -72.1% (active); in assay [3], -93% (active); in assay [4], -59.1% (active); in assay [5], -73.1% (active); in assay [6], 65%. In addition, the growth was -35% (active) in [7]; -45% (active) in assay [8]; 8.13% (active) in assay [9]; -95.3% (active) in assay [10]; 10.5% in [11]; -97.4% (active) in assay [12]. The growth in [13] is -3.68% (active); in [14] it was -34.6% (active); in assay [15], -0.714% (active); in assay [16] it was -88.1% (active); in [17] it was -80.4% (active); in [18], -85.1% (active). The growth in assay [19] was -67.2% (active).

(Values after PubChem BioAssay (NCI).)
